# Measurements as given in PubChem BioAssay (NCATS).
# Inconclusive results are not listed. Values without a mark were called inactive. Calls of active or inactive are those of the source. Calls come from the whole dose curve; as a rule, active = well fitted inhibition curve with a large enough effect; inconclusive = small, poorly fitted or top-dose-only effect; inactive = no such curve, though single readings can be large or run the other way. Bridge positions count the residues as written; N and C are the ends. Square brackets hold non-standard residues; d marks the D form. Side chains are listed from the residue outwards. Peptide text beside a SMILES is read from it. * marks the point of attachment. Phg(4-OMe) = COc1ccc([C@H](N)C(=O)O)cc1; d(aIle) = CC[C@H](C)[C@@H](N)C(=O)O; d(aThr) = C[C@@H](O)[C@@H](N)C(=O)O; NMeF = CN[C@@H](Cc1ccccc1)C(=O)O; Isobutyryl = CC(C)C(=O)*
# Target: Nuclear receptor subfamily 1 group I member 3 (Homo sapiens) (UniProt Q14994)
# Experiment: qHTS for Constitutive Androstane Receptor (CAR) Antagonist screened against the NCATS CANVASS Library (AID 1347372);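 for activity change, negative = inhibition: cells stimulated with 50 nM CITCO agonist so inhibition reflects antagonism; luciferase from CYP2B6 promoter reporter driven by hCAR in HepG2 cells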
# Settings: HepG2-hCAR-CYP2B6 luciferase, CITCO-stimulated antagonist mode; series mostly up to 46.1 µM; activity change, negative = inhibition: at the top concentration
# Excerpt: Natural products and their derivatives continue to be wellsprings of nascent therapeutic potential. However, many laboratories have limited resources for biological evaluation, leaving their previously isolated or synthesized compounds largely or completely untested. To address this issue, the Canvass library of natural products was assembled (https://tripod.nih.gov/canvass), in collaboration with academic and industry researchers, for quantitative high-throughput screening (qHTS) across a diverse set of cell-based and biochemical assays. The pure (>85% purity by liquid chromatography/mass spectrometry [LC/MS]) Canvass library of 346 natural products were submitted by 45 academic laboratories and companies around the world. We collected pure natural products to circumvent deconvolution and structure elucidation due to time and resource limitations. The library was formatted into 1536-well plates and evaluated in 50 qHTS (in an 11-pnt concentration series) bioassays with broad scope of disease-relevant mechanisms. The resulting data set from 50 different assays was then systematically analyzed to identify overall trends and specific natural products with interesting biological activities. Reported herein are the results of each individual qHTS and their corresponding assay protocol. The constitutive androstane receptor (CAR) is a nuclear receptor which regulates multiple drug metabolizing enzymes (DMEs) and transporters. Activating CAR will generally increase the transcription and subsequent translation of CYP2B6 and CYP3A4. These two DMEs represent about 50% of the drug metabolizing potential in the body. […] Recently, there have also been studies performed indicating CARs role in energy metabolism and cancer therapy. Therefore, inducing or inhibiting CAR's activity could have a potential effect on diabetes and/or cancer. National Center for Advancing Translational Sciences (NCATS), Rockville, MD National Institute of Health (NIH), Bethesda, Maryland
# Material: A double-stable (hCAR and CYP2B6-2.2kb) transfected cell line, derived from human hepatoma (HepG2) cells, was utilized for the duration of the quantitative high-throughput screens. The HepG2-CYP2B6-hCAR cells suspended in DMEM culture medium supplemented with 10% FBS, 5 ug/mL blasticidin, 0.5 mg/mL geneticin, 100 U/mL penicillin and 100 ug/mL streptomycin. CAR Antagonist assay protocol: 1. In a 1536 well, tissue culture treated white solid bottom plates (Greiner Bio-One North America), 4 uL of engineered HepG2-hCAR-CYP2B6 cell solution (final concentration 2500 cells / well) was dispensed using the Multidrop Combi dispenser (Thermo Fisher Scientific). 2. The assay plates were incubated for 4hr at 37C, 5% CO2 to allow the cells to acclimate and attach. 3. Compounds were pin transferred (~23 nL volume) to the assay plates via Wako Pin-tool (Wako Automation, Richmond VA) equipped with a 1536 pin head. The compounds were transferred to columns 5-48 resulting in a final concentration ranging from 0.6nM to 92uM. 4. One uL of CITCO, was added using a Flying Reagent Dispenser to generate a final concentration of 50 nM CITCO inside each well. 5. The assay plates were incubated at 37C, 5% CO2 for 24hr. 6. To measure cell viability, 1 uL of CellTiter-Fluor (Promega) reagent was then added to the assay plates (column 1-48, rows 1-32). The assay plates were incubated for 1hr at 37C, 5% CO2. 7. A first readout of fluorescence signal was acquired via the ViewLux (PerkinElmer) plate reader using a FITC dichroic mirror, excitation 405/10 nm filter, and emission 540/25 nm filter; and using 65 light energy, 1 second exposure, and 2x binning settings. 8. To measure CAR activation, 4 uL of ONE-Glo reagent (Promega) was added to the assay plates (column 1-48, rows 1-32). The assay plates were further incubated at room temperature for 30 min. 9. A second readout of luminescence signal was acquired via the ViewLux plate reader using a clear emission filter, 10 second exposure, 2x binning settings. […]
# % is set by controls: 0 for no effect and ±100 for the full control effect; potency is the fitted concentration of half-maximal effect.
# Chain of Nuclear receptor subfamily 1 group I member 3 (Homo sapiens) (Q14994 whole entry, looked up): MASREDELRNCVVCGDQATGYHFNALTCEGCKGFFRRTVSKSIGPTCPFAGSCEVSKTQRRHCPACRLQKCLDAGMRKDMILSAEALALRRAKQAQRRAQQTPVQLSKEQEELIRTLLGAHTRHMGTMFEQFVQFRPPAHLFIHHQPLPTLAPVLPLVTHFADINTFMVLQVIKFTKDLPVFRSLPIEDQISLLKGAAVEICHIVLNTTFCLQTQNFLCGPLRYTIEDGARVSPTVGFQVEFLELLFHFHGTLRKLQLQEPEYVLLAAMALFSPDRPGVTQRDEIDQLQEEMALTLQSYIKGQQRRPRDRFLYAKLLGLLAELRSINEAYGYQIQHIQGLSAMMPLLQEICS
SMILES,"activity change, negative = inhibition",Potency
COC(=O)[C@@]1(C)CCC[C@]2(C)c3cc(OC)ccc3CC[C@@H]12,33.4%,
C[C@]12CCC[C@](C)(C(=O)O)[C@@H]1CC[C@@]1(C)c3cocc3CC[C@H]21,-8.77%,
CCC(=O)CCCCC[C@@H]1NC(=O)[C@H]2CCCCN2C(=O)[C@H](C(C)C)NC(=O)[C@H](Cc2cn(OC)c3ccccc23)NC1=O,,11.7 µM (active)
C=C[C@@]1(C)CC[C@@H]([C@H](C)C(C)=O)O1,4.16%,
CC(=O)c1c(C)cc2c(c1O)C(=O)c1c(O)cc(O)cc1C2=O,3.63%,
CC(C)=CCCC(C)(O)[C@H]1CC=C(C)C(O)C1 (stereo not given in full),-7.26%,
C/C(=C\CC[C@@H](C)[C@H]1CC[C@]2(C)C3=CCC4C(C)(C)[C@@H](O)C[C@@H](O)[C@]4(C)C3[C@H](O)C[C@@]12C)CO (stereo not given in full),15.8%,
COC(=O)[C@@]12Oc3cccc(O)c3C(O)=C1C(=O)C[C@H](C)[C@H]2O,51.2% [at 91.4 µM],
CC[C@H](C)[C@H]1NC(=O)[C@@H](NC(=O)C(C)C)[C@@H](C)OC(=O)[C@H](COC(=O)CNC(C)=O)NC(=O)[C@@H]([C@@H](C)O)NC(=O)[C@H](Cc2ccccc2)N(C)C(=O)[C@H](c2ccc(OC)cc2)NC1=O (Isobutyryl-T[d(aIle)][Phg(4-OMe)][NMeF][d(aThr)]S([Gly-Ac]); ester 1-C),-0.238%,
CC1=C(C)C(=O)OC(C(C)C2(O)CCC3C4C5OC5C5(O)CC=CC(=O)C5(C)C4CCC32C)C1 (stereo not given),135%,
O=c1cc(-c2ccc(O)c(O)c2)oc2cc(O[C@@H]3O[C@H](CO)[C@@H](O)[C@H](O)[C@H]3O)cc(O)c12,102%,
O=C1OC(CCO)c2cccc(O)c21 (stereo not given),2.62%,
C[C@@H]1CC[C@]2(C(=O)O)CC[C@]3(C)C(=C2[C@H]1C)CC[C@@H]1[C@@]2(C)CC[C@H](O)C(C)(C)[C@@H]2CC[C@]13C,8.25%,
O=Cc1ccc2n1C[C@]1(OC2)O[C@H](CO)[C@@H](O)[C@@H]1O,-0.282%,
C=C[C@@]1(C)CC[C@@H]([C@H](C)C(=O)/C=C/C(C)(C)O)O1,88%,
CC(CCC[C@]1(C)C(=O)C=C[C@@]23C[C@]4(C)O[C@@H](C[C@@H]4[C@H]2O)C31)C(=O)O (stereo not given in full),4.51%,
CC[C@@H](c1cc(OC)c(OC)cc1OC)[C@H](C)[C@@H](/C(C)=C/c1cc(OC)c(OC)cc1OC)c1cc(OC)c(OC)cc1OC,,inactive
O[C@H]1C=C2[C@H]3CN(Cc4cc5c(cc43)OCO5)[C@H]2C[C@@H]1O,,13.2 µM (active)
C/C1=C/[C@@H](C)[C@H](O)[C@@H](O)/C=C/CC/C=C/C(=O)O[C@@H]1[C@H](C)C(=O)CCCC1CC(=O)NC(=O)C1,17.6%,
C=C1C[C@H]2O[C@@H]3[C@@H]4[C@H](CC[C@@](C)(O)[C@@H]42)[C@H](C)COC3(C)[C@@H](OC(=O)CCCCCCC)CC1=O (stereo not given in full),42.8%,

SMILES,"activity change, negative = inhibition",Potency
C=C1C[C@H]2O[C@@H]3[C@@H]4[C@H](CC[C@@](C)(O)[C@@H]42)[C@H](C)COC3(C)[C@@H](OC(=O)CCCCCCC)C[C@H]1O (stereo not given in full),-6.02%,
C=CC(CCCCC)C1C(=O)NC(=O)C1C(=O)C1C(/C=C/C)C=CC2CC(C(=O)O)CC(C)C21 (stereo not given),2.51%,
CO/C=C/C(=O)c1cc2cnc3c(N)cc(=NC(=O)C(C)C)c([nH]1)c23,,0.295 µM (active)
C/C=C/C(=O)C1(O)CC2CC(C(=O)O)CC(C)C2C1C1=C2C(=O)NC(=O)C2=C(CCCCC)C(C)O1 (stereo not given),48.6%,
O=c1cc(-c2ccc(O)cc2)oc2cc(O)c([C@@H]3OC(CO)[C@H](O)[C@@H](O)[C@H]3O)c(O)c12 (stereo not given in full),10.2%,
COc1ccc([C@@H]2c3cc4c(cc3C(=O)[C@H](C)C2C)OCO4)cc1OC (stereo not given in full),4.01%,
CO[C@@H]1[C@H](O)[C@@H](C)O[C@@H](OC[C@@H]2C(C)OC(=O)/C=C/[C@H](C)C(O[C@@H]3O[C@H](C)CC4(OC(=O)O[C@@H]4C)C3O)[C@@H](C)CC(C)C(=O)/C=C/[C@H]3OC23)[C@@H]1OC (stereo not given in full),,20.9 µM (active)
COC1C(C)OC(OCC23C[C@@H]4[C@H](C)CC[C@H]4C4(C=O)CC2C=C(C(C)C)C34C(=O)O)[C@@H](O)[C@H]1O (stereo not given in full),28.5%,
C[C@H]1C=C[C@H]2CCCC[C@@H]2[C@H]1C(=O)[C@H]1CC2=C(C(=O)O)CCN2C1=O,11%,
C[C@@]12CCC[C@@](C)(C(=O)O)[C@H]1CC[C@@]13C[C@@H](CC[C@H]12)[C@](C)(O)C3,-6.03%,
COc1c(O)cc(O)c2c(=O)cc(-c3ccccc3)oc12,89.5%,
COC(=O)[C@]1([C@H]2CCC(=O)O2)CC(=O)c2c(O)cc(C)cc2O1,2.96%,
CC(=O)O[C@H]1c2ccccc2-c2c3c(cc4c2[C@@H]1N(C(C)=O)CC4)OCO3,61.1%,
O=C1CC(c2ccc(O)cc2)Oc2ccccc21 (stereo not given),340%,
C=C1CC[C@@H](O[C@H]2C[C@@](O)([C@H](C)NC(=O)c3[nH]c(C)c(Cl)c3Cl)[C@H](O)[C@@H](C)O2)[C@@H]2C=C[C@H](C)C(/C(O)=C3/C(=O)[C@H](C(C)C)N([C@@H]4O[C@H](C)[C@H](OC(N)=O)[C@H](OC(C)=O)[C@@H]4OC)C3=O)[C@@H]12 (stereo not given in full),-9.83%,
C=CC(CCCCC)C1C(=O)NC(=O)C1C(=O)C1C2C(C)CC(C(=O)O)CC2CC1(O)C(=O)/C=C/C (stereo not given),37.9%,
COc1ccc([C@@H]2c3cc4c(cc3C[C@H](C)C2C)OCO4)cc1OC (stereo not given in full),3.02%,
Cc1occ2c1C(=O)c1c(cc(O)c(O)c1O)C2=O,3.03%,
CC(=O)N[C@H](C)c1nc(/C=C/C=C/C(=O)CC2CC(=O)CC[C@]2(C)O)cs1 (stereo not given in full),7.13%,
CC1(C)CC[C@]2(CO)CC[C@]3(C)C(=CCC4[C@@]5(C)CC[C@H](O)C(C)(C)C5CC[C@]43C)C2C1 (stereo not given in full),-4.03%,
